Results from ChEMBL document CHEMBL5606458, “ASAP - ZIKV NS2B-NS3 protease fluorescence single point” (2024).
Out of some 2,700 compounds screened, about 160 (5.9%) showed an effect of 50% or more. Shown is part of a subset that was picked to be rich in strong results.

Target: Nonstructural protein 3 (Zika virus) (UniProt A0A024AXB9)
[1] = PRVABC59, Concentration 15.0 uM, Number of replicates 1.0

Sequence of Nonstructural protein 3 (Zika virus) (A0A024AXB9 as listed by the source): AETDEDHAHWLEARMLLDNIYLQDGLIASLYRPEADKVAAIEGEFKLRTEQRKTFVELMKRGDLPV

CC(C)(C)c1csc(NC(=O)c2cc(Cl)ccc2NS(=O)(=O)c2ccc(Oc3ccccc3Cl)cc2)n1
inhibition [1]: 22.1%

Cc1cc(CO)c2cccc(NC(=O)[C@H]3CCNC3)c2n1
inhibition (PRVABC59, Concentration 49.95 uM, Number of replicates 2.0, Standard deviation 1.562551081581127 %): -4.16% | inhibition (PRVABC59, Concentration 99.9 uM, Number of replicates 2.0, Standard deviation 2.5850257028478962 %): 4.64%

Cc1cc(CO)c2cccc(NC(=O)c3nc(-c4ccccc4)oc3C(F)(F)F)c2n1
inhibition (PRVABC59, Concentration 49.95 uM, Number of replicates 2.0, Standard deviation 2.699761899961709 %): 15.3% | inhibition (PRVABC59, Concentration 99.9 uM, Number of replicates 2.0, Standard deviation 2.5993991268892636 %): 24.8%

Cc1cc(CO)c2cccc(Cc3cccc(NC(=O)c4nc(C5CCNCC5)oc4C)c3)c2n1
inhibition (PRVABC59, Concentration 49.95 uM, Number of replicates 2.0, Standard deviation 2.83494201600161 %): -5.64% | inhibition (PRVABC59, Concentration 99.9 uM, Number of replicates 2.0, Standard deviation 2.936734747350333 %): -6.74%

Cc1cc(CO)c2cccc(Cc3ccccc3NC(=O)c3nc(-c4ccccc4)oc3C(F)(F)F)c2n1
inhibition (PRVABC59, Concentration 49.95 uM, Number of replicates 2.0, Standard deviation 1.8373680900098652 %): 5.06% | inhibition (PRVABC59, Concentration 99.9 uM, Number of replicates 2.0, Standard deviation 1.2469667752869535 %): 9.26%

Cc1cc(CO)c2cccc(NC(=O)c3nc(C4CCNCC4)oc3C)c2n1
inhibition (PRVABC59, Concentration 49.95 uM, Number of replicates 2.0, Standard deviation 16.97136657317194 %): 81.5% | inhibition (PRVABC59, Concentration 99.9 uM, Number of replicates 2.0, Standard deviation 2.022315036184036 %): 88.9%

Cc1cc(CO)c2cccc(Cc3ccccc3NC(=O)c3nc(C4CCNCC4)oc3C)c2n1
inhibition (PRVABC59, Concentration 49.95 uM, Number of replicates 2.0, Standard deviation 3.130141914719793 %): 12.3% | inhibition (PRVABC59, Concentration 99.9 uM, Number of replicates 2.0, Standard deviation 0.6412983547468495 %): 60.8%

Cc1cc(N)c2cc(Cl)cc(Cl)c2n1
inhibition (PRVABC59, Concentration 99.9 uM, Number of replicates 2.0, Standard deviation 12.824277322413067 %): -8.83%

COC(=O)c1ccc(F)c(Cn2cc(C3CCNCC3)c(C)n2)c1
inhibition (PRVABC59, Concentration 49.5 uM, Number of replicates 2.0, Standard deviation 1.8234550992150553 %): 1.56% | inhibition (PRVABC59, Concentration 99.01 uM, Number of replicates 2.0, Standard deviation 0.947622366220452 %): 0.074% | inhibition (PRVABC59, Concentration 198.0 uM, Number of replicates 2.0, Standard deviation 0.08409628118336304 %): 3.65%

COc1cc(COc2cc(C)nc3ncnn23)nc(N2CCNCC2)n1
inhibition (PRVABC59, Concentration 49.5 uM, Number of replicates 2.0, Standard deviation 2.68247440066745 %): 1.51% | inhibition (PRVABC59, Concentration 99.01 uM, Number of replicates 2.0, Standard deviation 1.6078501771858478 %): 0.374% | inhibition (PRVABC59, Concentration 198.0 uM, Number of replicates 2.0, Standard deviation 1.0644090707345926 %): 1.09%

O=C(NCCCSc1ccccc1)c1cc(Cl)ccc1NS(=O)(=O)c1ccc(Oc2ccccc2Cl)cc1
inhibition [1]: 21.8%

N#C[C@@H](NC(=O)c1cc(Cl)ccc1NS(=O)(=O)c1ccc(Oc2ccccc2Cl)cc1)c1ccc(F)cc1
inhibition [1]: 28.7%

Cc1cc(CO)c2cccc(Cc3ccccc3C(=O)N(c3ncccn3)S(=O)(=O)c3ccc(N)cc3)c2n1
inhibition (PRVABC59, Concentration 49.95 uM, Number of replicates 2.0, Standard deviation 0.5295893128804832 %): 2.68% | inhibition (PRVABC59, Concentration 99.9 uM, Number of replicates 2.0, Standard deviation 0.15206043463069627 %): 8.61%

Cc1cc(CO)c2cccc(Cc3cccc(C(=O)N(c4ncccn4)S(=O)(=O)c4ccc(N)cc4)c3)c2n1
inhibition (PRVABC59, Concentration 49.95 uM, Number of replicates 2.0, Standard deviation 0.9333358068338657 %): 1.86% | inhibition (PRVABC59, Concentration 99.9 uM, Number of replicates 2.0, Standard deviation 0.5295896500552713 %): 17.8%

Cc1cc(CO)c2cccc(CC(=O)N(c3ncccn3)S(=O)(=O)c3ccc(N)cc3)c2n1
inhibition (PRVABC59, Concentration 49.95 uM, Number of replicates 2.0, Standard deviation 0.08143445481880901 %): 93.4% | inhibition (PRVABC59, Concentration 99.9 uM, Number of replicates 2.0, Standard deviation 0.09670172922339526 %): 93.5%

c1ccn2c(CNCC3CCOCC3)nnc2c1
inhibition (PRVABC59, Concentration 49.5 uM, Number of replicates 2.0, Standard deviation 1.8796463523944162 %): -1.69% | inhibition (PRVABC59, Concentration 99.01 uM, Number of replicates 2.0, Standard deviation 2.0631141970669455 %): -2.09% | inhibition (PRVABC59, Concentration 198.0 uM, Number of replicates 2.0, Standard deviation 1.9030296768293513 %): -4.01%

Cc1cc(Br)ccc1CNC(=O)c1cc(Cl)ccc1NS(=O)(=O)c1ccc(Oc2ccccc2Cl)cc1
inhibition [1]: 27.2%

O=C(Nc1ccccc1Sc1ccccc1)c1cc(Cl)ccc1NS(=O)(=O)c1ccc(Oc2ccccc2Cl)cc1
inhibition [1]: 25.8%

O=C(Nc1ccccc1Cc1ccccc1)c1cc(Cl)ccc1NS(=O)(=O)c1ccc(Oc2ccccc2Cl)cc1
inhibition [1]: 55.2%

O=C(NCCc1nc(-c2ccc(Cl)cc2)no1)c1cc(Cl)ccc1NS(=O)(=O)c1ccc(Oc2ccccc2Cl)cc1
inhibition [1]: 20.2%

O=C(Nc1ccc(SC(F)(F)F)cc1)c1cc(Cl)ccc1NS(=O)(=O)c1ccc(Oc2ccccc2Cl)cc1
inhibition [1]: 45.3%

O=C(NCc1nc(-c2ccccn2)no1)c1cc(Cl)ccc1NS(=O)(=O)c1ccc(Oc2ccccc2Cl)cc1
inhibition [1]: 54%

COc1c(Cl)cccc1NC(=O)c1cc(Cl)ccc1NS(=O)(=O)c1ccc(Oc2ccccc2Cl)cc1
inhibition [1]: 38.1%

O=C(Nc1ccc(C(F)(F)F)cc1)c1cc(Cl)ccc1NS(=O)(=O)c1ccc(Oc2ccccc2Cl)cc1
inhibition [1]: 26.8%

COc1cc(NC(=O)c2cc(Cl)ccc2NS(=O)(=O)c2ccc(Oc3ccccc3Cl)cc2)c(Cl)cc1Cl
inhibition [1]: 35%

COc1ccc(NC(C)=O)cc1NC(=O)c1cc(Cl)ccc1NS(=O)(=O)c1ccc(Oc2ccccc2Cl)cc1
inhibition [1]: 55%

O=C(Nc1ccc(OC(F)F)cc1)c1cc(Cl)ccc1NS(=O)(=O)c1ccc(Oc2ccccc2Cl)cc1
inhibition [1]: 57.7%

O=C(NCc1ccc(-c2ccccn2)cc1)c1cc(Cl)ccc1NS(=O)(=O)c1ccc(Oc2ccccc2Cl)cc1
inhibition [1]: 31.7%

CNC(=O)c1ccccc1NC(=O)c1cc(Cl)ccc1NS(=O)(=O)c1ccc(Oc2ccccc2Cl)cc1
inhibition [1]: 12.1%
